Five compounds from ChEMBL document CHEMBL1961873, “Compounds: GSK PKIS; Assays: Nanosyn kinase panel” (2012) can be followed below.

The structures appear in SMILES notation.

The target of experiment [1] is Tyrosine-protein kinase CSK (Homo sapiens) (UniProt P41240). The settings on record: at 1 µM.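 Also: each value is an averaged inhibition reading.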
Experiment [2] has as its target T1, Discoidin domain-containing receptor 2 (Homo sapiens) (UniProt Q16832).
T1 sequence (whole entry): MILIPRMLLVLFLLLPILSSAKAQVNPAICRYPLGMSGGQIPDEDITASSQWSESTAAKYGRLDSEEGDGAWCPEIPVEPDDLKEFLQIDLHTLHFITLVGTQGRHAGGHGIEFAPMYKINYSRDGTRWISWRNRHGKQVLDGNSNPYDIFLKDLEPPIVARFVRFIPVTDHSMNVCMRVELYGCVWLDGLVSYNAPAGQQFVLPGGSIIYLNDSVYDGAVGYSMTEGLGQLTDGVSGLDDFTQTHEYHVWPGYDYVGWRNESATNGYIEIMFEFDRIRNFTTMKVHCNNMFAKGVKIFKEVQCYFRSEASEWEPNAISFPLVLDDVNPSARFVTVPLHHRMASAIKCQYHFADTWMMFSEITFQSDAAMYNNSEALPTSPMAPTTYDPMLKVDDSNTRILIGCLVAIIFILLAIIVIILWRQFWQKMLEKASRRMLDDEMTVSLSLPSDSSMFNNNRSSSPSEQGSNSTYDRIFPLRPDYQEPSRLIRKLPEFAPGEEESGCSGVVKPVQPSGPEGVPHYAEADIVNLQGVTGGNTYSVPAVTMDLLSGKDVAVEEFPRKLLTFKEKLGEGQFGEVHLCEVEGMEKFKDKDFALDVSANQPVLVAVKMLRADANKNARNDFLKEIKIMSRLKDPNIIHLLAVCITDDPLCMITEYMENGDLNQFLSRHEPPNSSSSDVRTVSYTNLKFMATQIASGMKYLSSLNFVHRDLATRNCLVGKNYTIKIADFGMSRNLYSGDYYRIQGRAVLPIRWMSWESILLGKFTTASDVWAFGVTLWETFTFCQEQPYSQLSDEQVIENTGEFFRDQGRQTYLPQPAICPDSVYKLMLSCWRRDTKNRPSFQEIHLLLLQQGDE
The settings on record: at 0.1 µM.

In experiment [3] the target is T1, Discoidin domain-containing receptor 2 (Homo sapiens). Conditions: at 1 µM.
The target of experiment [4] is Epidermal growth factor receptor (Homo sapiens) (UniProt P00533). Conditions: at 0.1 µM.
Experiment [5] has the same target. The settings on record: at 1 µM.
Experiment [6] deals with Epidermal growth factor receptor (Homo sapiens), P00533 [L858R]. The settings on record: at 0.1 µM.
Epidermal growth factor receptor (Homo sapiens), P00533 [L858R], sequence (P00533 whole entry L858R): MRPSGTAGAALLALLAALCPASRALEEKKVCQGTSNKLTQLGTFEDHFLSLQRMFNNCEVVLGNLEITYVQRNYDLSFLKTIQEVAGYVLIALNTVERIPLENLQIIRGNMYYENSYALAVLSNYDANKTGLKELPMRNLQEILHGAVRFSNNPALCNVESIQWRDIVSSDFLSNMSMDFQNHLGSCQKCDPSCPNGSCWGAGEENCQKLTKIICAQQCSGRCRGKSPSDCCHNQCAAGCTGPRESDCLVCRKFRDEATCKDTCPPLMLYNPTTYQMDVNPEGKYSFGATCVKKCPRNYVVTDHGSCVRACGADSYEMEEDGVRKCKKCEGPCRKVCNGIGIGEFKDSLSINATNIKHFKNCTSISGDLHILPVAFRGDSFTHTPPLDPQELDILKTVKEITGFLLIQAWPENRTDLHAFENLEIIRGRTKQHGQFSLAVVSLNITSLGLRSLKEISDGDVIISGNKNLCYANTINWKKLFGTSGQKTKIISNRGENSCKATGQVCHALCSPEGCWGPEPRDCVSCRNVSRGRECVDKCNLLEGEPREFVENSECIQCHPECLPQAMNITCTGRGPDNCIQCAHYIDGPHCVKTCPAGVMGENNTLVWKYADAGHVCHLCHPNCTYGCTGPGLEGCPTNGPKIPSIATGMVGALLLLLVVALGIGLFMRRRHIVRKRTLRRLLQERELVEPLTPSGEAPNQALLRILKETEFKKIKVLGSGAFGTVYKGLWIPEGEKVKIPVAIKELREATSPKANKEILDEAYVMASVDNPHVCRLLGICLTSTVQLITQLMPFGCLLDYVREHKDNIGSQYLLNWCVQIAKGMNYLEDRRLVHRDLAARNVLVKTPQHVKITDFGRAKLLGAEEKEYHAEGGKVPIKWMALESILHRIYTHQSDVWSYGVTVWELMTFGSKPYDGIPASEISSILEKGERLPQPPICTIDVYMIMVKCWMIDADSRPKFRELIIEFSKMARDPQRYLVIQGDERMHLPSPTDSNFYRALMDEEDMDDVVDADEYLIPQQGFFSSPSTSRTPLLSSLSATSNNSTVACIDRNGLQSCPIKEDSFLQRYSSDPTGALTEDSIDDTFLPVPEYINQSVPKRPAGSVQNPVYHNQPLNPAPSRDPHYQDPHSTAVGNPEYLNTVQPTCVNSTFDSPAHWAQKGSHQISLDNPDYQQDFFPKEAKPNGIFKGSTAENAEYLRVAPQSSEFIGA
Experiment [7] shares this test system. Conditions: at 1 µM.
Experiment [8] has as its system Epidermal growth factor receptor (Homo sapiens), P00533 [L861Q]. The settings on record: at 0.1 µM.
Experiment [9] has the same test system. The settings on record: at 1 µM.
For experiment [10], the system named is Epidermal growth factor receptor (Homo sapiens), P00533 [T790M]. Conditions: at 0.1 µM.
The test system is the same in experiment [11]. The settings on record: at 1 µM.
The subject of experiment [12] is Epidermal growth factor receptor (Homo sapiens), P00533 [L858R,T790M]. Conditions: at 0.1 µM.
Experiment [13] has the same test system. The settings on record: at 1 µM.
In experiment [14] the target is Ephrin type-A receptor 2 (Homo sapiens) (UniProt P29317). Conditions: at 0.1 µM.
Ephrin type-A receptor 2 (Homo sapiens), sequence (P29317 whole entry): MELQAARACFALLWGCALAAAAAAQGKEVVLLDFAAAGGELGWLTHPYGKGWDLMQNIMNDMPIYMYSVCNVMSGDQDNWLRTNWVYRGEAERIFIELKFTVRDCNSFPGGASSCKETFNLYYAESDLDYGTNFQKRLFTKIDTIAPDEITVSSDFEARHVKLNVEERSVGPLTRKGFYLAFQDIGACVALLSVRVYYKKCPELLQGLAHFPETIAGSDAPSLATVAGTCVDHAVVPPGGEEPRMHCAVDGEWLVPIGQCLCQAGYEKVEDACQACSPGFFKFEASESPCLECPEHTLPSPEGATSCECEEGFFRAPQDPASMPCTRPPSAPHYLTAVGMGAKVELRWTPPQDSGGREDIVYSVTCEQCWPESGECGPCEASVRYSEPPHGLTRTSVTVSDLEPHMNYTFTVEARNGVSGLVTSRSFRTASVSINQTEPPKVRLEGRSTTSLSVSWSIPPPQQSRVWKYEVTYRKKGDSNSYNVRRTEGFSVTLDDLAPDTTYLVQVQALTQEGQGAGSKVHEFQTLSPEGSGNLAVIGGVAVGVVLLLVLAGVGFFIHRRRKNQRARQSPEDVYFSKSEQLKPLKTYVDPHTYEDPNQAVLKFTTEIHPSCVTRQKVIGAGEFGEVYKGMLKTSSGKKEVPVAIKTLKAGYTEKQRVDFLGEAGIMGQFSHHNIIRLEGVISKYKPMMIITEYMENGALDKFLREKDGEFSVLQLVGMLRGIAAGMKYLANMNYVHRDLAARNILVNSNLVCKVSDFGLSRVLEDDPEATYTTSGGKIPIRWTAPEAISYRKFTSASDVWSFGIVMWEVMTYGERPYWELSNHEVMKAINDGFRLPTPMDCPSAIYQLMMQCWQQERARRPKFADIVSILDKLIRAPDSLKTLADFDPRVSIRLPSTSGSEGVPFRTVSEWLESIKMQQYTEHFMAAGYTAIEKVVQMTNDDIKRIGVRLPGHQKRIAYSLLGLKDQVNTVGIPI
Experiment [15] has the same target. The settings on record: at 1 µM.
Experiment [16] deals with T2, Ephrin type-A receptor 3 (Homo sapiens) (UniProt P29320).
T2 sequence (whole entry): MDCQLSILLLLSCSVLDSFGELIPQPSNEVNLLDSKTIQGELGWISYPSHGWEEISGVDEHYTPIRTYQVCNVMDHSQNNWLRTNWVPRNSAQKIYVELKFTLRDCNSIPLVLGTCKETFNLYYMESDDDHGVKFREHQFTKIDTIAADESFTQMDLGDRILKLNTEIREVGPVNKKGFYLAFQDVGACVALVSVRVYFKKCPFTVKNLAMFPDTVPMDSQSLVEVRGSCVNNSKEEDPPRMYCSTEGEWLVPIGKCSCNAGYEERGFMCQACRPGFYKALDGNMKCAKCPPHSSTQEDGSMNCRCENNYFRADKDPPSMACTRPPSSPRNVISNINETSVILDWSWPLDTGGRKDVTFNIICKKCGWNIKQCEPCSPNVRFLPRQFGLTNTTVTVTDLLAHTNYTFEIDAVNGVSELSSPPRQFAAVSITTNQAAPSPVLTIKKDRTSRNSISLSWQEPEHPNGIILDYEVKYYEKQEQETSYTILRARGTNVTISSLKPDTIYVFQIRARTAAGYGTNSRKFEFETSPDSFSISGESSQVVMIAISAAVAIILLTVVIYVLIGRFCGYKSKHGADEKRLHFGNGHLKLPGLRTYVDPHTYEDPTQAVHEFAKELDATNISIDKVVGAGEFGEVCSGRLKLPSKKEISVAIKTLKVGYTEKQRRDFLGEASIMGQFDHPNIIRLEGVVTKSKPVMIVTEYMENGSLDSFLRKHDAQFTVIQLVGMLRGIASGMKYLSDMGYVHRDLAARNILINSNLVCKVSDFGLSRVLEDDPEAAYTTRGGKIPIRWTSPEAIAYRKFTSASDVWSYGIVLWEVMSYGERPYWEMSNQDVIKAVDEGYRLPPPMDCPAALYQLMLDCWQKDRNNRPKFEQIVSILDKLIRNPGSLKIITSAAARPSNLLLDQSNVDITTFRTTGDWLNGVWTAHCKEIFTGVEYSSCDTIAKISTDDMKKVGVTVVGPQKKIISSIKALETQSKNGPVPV
Conditions: at 0.1 µM.

For experiment [17], the target named is T2, Ephrin type-A receptor 3 (Homo sapiens). The settings on record: at 1 µM.
Experiment [18] has as its target Ephrin type-A receptor 4 (Homo sapiens) (UniProt P54764). The settings on record: at 0.1 µM.
Experiment [19] has the same target. Conditions: at 1 µM.
The target of experiment [20] is T3, Ephrin type-B receptor 2 (Homo sapiens) (UniProt P29323).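 Also: reported as mean inhibition of EPHB2, from the GSK PKIS dataset.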
T3 sequence (whole entry): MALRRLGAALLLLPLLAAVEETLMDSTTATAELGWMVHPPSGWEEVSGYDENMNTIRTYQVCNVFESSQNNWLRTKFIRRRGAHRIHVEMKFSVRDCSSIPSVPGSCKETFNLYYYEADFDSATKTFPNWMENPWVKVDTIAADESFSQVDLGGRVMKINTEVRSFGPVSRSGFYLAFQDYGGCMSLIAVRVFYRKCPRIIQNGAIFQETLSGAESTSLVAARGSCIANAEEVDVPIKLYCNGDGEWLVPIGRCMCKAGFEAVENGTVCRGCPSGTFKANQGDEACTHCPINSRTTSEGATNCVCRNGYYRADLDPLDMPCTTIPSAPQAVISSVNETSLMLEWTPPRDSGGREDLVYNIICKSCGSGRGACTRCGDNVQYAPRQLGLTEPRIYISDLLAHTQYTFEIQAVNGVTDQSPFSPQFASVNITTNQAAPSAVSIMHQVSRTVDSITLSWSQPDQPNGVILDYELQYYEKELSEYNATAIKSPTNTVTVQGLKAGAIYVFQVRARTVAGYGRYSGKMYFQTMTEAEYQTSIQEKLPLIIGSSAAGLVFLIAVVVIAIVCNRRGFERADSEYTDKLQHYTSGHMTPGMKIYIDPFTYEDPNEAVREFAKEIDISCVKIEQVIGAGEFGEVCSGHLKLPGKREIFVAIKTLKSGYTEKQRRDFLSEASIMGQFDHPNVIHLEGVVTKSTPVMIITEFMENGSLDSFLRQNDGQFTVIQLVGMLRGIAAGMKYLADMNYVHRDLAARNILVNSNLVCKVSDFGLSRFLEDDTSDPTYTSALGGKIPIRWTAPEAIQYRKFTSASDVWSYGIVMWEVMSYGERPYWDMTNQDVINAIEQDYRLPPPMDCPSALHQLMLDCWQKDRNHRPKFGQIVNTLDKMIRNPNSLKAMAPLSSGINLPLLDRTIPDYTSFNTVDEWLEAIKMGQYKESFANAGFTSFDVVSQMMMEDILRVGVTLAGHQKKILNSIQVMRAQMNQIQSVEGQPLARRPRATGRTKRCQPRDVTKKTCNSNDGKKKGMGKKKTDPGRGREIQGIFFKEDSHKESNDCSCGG
The settings on record: at 0.1 µM.

Epidermal growth factor receptor (Homo sapiens), P00533 [L861Q], sequence (P00533 whole entry L861Q): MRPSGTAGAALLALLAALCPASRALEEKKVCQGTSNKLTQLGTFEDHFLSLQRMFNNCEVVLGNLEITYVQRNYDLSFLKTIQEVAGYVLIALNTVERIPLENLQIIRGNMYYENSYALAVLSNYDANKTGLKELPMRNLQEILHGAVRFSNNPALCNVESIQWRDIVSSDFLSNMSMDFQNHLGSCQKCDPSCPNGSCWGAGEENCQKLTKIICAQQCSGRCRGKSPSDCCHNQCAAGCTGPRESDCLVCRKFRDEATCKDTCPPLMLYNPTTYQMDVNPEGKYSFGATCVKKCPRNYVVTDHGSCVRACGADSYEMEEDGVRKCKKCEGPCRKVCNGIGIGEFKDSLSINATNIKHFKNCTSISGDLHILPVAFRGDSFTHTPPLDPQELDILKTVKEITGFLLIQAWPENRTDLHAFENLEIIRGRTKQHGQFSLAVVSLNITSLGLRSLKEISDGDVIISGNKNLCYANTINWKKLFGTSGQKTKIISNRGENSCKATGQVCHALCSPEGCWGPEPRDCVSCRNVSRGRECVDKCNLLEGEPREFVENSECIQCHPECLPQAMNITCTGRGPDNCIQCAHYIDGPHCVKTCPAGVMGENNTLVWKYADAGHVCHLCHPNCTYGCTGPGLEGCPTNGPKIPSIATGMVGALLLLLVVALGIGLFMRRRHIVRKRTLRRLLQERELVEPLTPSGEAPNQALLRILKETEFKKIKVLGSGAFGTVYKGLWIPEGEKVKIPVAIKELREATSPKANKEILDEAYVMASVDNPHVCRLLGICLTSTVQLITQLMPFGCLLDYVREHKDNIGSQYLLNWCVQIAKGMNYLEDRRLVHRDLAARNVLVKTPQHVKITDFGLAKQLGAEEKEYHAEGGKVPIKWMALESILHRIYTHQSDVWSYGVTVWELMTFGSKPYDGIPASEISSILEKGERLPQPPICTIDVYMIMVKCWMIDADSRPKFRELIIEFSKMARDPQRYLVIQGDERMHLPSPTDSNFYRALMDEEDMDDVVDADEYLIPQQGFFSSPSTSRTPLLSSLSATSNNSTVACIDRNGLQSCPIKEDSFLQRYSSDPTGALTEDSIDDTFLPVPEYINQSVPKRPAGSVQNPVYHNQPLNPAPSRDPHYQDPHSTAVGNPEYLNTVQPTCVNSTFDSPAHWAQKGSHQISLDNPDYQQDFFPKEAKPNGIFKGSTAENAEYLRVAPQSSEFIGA
Ephrin type-A receptor 4 (Homo sapiens), sequence (P54764 whole entry): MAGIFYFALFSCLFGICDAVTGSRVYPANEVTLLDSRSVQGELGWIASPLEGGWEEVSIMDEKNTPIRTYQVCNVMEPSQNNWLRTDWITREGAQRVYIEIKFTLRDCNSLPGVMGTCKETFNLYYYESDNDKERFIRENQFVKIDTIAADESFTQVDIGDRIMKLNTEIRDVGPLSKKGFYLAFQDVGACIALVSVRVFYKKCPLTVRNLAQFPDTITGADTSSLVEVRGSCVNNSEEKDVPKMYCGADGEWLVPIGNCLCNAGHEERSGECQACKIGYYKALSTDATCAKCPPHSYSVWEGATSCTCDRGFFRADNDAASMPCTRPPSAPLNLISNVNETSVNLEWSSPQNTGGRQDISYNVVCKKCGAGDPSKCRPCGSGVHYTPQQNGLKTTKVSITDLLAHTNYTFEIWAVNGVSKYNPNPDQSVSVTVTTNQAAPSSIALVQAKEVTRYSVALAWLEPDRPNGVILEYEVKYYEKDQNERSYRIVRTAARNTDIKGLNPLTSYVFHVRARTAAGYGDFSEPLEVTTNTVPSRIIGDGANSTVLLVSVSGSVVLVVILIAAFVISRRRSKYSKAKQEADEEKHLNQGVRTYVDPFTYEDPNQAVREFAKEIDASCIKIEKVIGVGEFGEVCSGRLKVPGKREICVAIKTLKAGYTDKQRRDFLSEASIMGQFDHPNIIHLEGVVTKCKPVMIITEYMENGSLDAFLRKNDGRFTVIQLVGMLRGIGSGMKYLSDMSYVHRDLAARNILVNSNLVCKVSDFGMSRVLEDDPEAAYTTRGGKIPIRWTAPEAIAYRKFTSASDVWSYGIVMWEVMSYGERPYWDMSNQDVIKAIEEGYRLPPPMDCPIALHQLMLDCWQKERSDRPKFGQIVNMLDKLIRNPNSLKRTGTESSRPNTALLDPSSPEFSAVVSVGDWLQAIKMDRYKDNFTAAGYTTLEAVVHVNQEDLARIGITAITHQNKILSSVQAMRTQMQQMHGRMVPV
Tyrosine-protein kinase CSK (Homo sapiens), sequence (P41240 2-450 limits assumed): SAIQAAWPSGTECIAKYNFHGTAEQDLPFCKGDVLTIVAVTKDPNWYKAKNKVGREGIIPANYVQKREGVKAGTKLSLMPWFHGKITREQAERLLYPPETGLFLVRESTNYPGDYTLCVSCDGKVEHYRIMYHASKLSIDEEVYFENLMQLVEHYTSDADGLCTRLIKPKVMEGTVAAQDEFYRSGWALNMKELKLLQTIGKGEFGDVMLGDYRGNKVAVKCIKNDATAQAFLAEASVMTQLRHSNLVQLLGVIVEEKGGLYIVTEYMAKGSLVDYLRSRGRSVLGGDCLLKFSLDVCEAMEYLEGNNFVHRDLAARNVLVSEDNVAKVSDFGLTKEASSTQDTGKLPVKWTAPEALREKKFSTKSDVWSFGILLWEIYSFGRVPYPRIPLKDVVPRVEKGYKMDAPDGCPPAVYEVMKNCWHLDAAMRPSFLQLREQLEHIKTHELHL

Turning to `Fc1cccc(COc2ccc(Nc3ncnc4cc(-c5ccc[nH]5)sc34)cc2Cl)c1`, the inhibition (usually the relative decrease from the control value, in per cent) is 1.12% in [1]; 0.15% in [2]; -1% in experiment [3]; 66.2% in experiment [4]; 77.3% in experiment [5]; 32.5% in [6]. In addition, the inhibition in experiment [7] is 82.9%; in experiment [8], 37.8%; in experiment [9], 71.8%; in [10], 0.21%; in experiment [11], 2.62%; in experiment [12] it was -2.38%. Also, the inhibition in experiment [13] is 0.3%; in experiment [14] it was -6.71%; in experiment [15], -6.16%; in experiment [16] it was -1.97%; in experiment [17] it was -0.94%; in experiment [18] it was 5.45%. Further, the inhibition was determined as 6.22% in [19] and 1.52% in experiment [20].
Regarding `CC1=C(C(=O)Nc2ccc3[nH]ncc3c2)C(c2ccc(Cl)c(Cl)c2)CC(=O)N1` (stereo not given), the inhibition amounted to 4.23% in experiment [1]; 3.12% in experiment [2]; 3.67% in [3]; 6.77% in [4]; 8.22% in [5]; 1.45% in experiment [6]. Moreover, the inhibition in experiment [7] stood at 5.4%; in [8] it was 1.95%; in experiment [9], 0.96%; in [10] it was 0.19%; in [11], 0.85%; in experiment [12], 2.39%. The inhibition in [13] is 12.1%; in experiment [14] it was -0.63%; in experiment [15], 0.57%; in experiment [16], 3.06%; in [17], 2.8%; in experiment [18], 6.53%. Further, the inhibition in [19] came to 4.28%; in [20] it was 7.7%.
Turning to `Nc1nc(-c2ccc3c(c2)C(=Cc2cc(Br)c(O)c(Br)c2)C(=O)N3)cs1`, the inhibition in experiment [1] is -6.6%; in experiment [2], 0.46%; in [3] it was 2.46%; in [4] it was 0.84%; in [5], 5.53%; in [6], -3.68%. Besides, the inhibition was 8.58% in experiment [7]; 0.03% in experiment [8]; 1.67% in [9]; -1.77% in experiment [10]; -1.57% in experiment [11]; -0.73% in experiment [12]. In addition, the inhibition was 3.93% in experiment [13]; -4.92% in experiment [14]; -4.26% in experiment [15]; -6.05% in [16]; -2.41% in experiment [17]; -6.57% in experiment [18]. The inhibition in experiment [19] was -2.56%; in experiment [20], -3.26%.
For `CCn1c(-c2nonc2N)nc2cncc(C(=O)N3CC[C@H](N)C3)c21`, the inhibition in experiment [1] was found to be 5.06%; in experiment [2], 1.43%; in [3], 1.61%; in [4], 0.8%; in experiment [5], 2.64%; in experiment [6] it was 3.22%. The inhibition in experiment [7] worked out at 5.35%; in [8] it was 3.58%; in experiment [9], 4.5%; in [10], 2.65%; in experiment [11] it was 3.15%; in experiment [12], 1.56%. The inhibition is 1.95% in [13]; -0.29% in experiment [14]; -0.49% in [15]; 4.99% in experiment [16]; 5.74% in experiment [17]; 9.5% in experiment [18]. Moreover, the inhibition in experiment [19] was 10%; in experiment [20], 5.01%.
For the compound `O=C1NC(=O)C(c2ccccc2Cl)=C1Nc1cccc(O)c1`, the inhibition in [1] is 3.08%; in [2], -0.34%; in experiment [3] it was -0.1%; in [4] it was 2.49%; in experiment [5] it was 5.23%; in experiment [6] it was 3.81%. The inhibition in experiment [7] worked out at 3.71%; in experiment [8], 0.72%; in [9], 3.71%; in experiment [10] it was 1.27%; in experiment [11], 0.02%; in experiment [12], 0.56%. Moreover, the inhibition in [13] came out at 1.35%; in [14] it was 2.61%; in [15] it was 1.5%; in [16], 2.51%; in experiment [17], 2.67%; in experiment [18] it was 5.56%. The inhibition in experiment [19] is 2.36%; in [20], 5.61%.
